# Source: PubChem BioAssay (National Center for Advancing Translational Sciences (NCATS))
# An excerpt weighted towards active compounds, which were near 7.1% of everything screened.
# SW480 rerep: inducers of DNA re-replication in SW480 colon cancer cells; SW480 DNA re-replication, Hoechst DNA content imaging, 48 h; Potency, µM (highest dose often 46.1 µM), most hits filed as activators; actives 1.8% (n = 340,000); AID 624297; also: nearly all actives have a fitted effect of over 55% in size
#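 Readout is total intensity of Hoechst-stained nuclei, excited at 405 nm and collected at 500-530 nm. Compound treatment lasted 48 hr at 37 C in 5% CO2 before staining.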
# IL1B secr inh: inflammasome signaling inhibition, IL-1 beta readout; actives 4.7% (n = 360,000); activity change, % at 57.5 µM; AID 743279; THP-1 LPS/ATP IL-1B secretion, AlphaLISA, 16 h; stronger effect = lower value; in the data active = activity change below about -50%; inconclusive = mostly about -30% to -49%
#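 Secreted IL-1B measured by AlphaLISA bead assay after 16 h compound exposure of THP-1 cells; compounds (final up to 57.5 uM) added 1 h before LPS (250 ng/mL) and ATP (1.25 mM) stimulation; lower signal means less secretion.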
# PINK1 modulator: changes PINK1 expression; PINK1 immunofluorescence, high-content cytometry, 24 h; Potency, µM (doses to about 76.6 µM), actives largely listed as activators; actives 0.2% (n = 410,000); AID 624263; active = well fitted activation curve with a large enough effect; inconclusive = small, poorly fitted or top-dose-only effect; cell line not stated here; also: nearly all actives have a fitted effect of over 65% in size
#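 PINK1 protein, normally rapidly degraded, was detected by immunofluorescence after 24 hour compound treatment of a stable cell line. Titration data (5 concentrations) came from laser-scanning cytometry, with CCCP-treated wells as controls.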
# MCF10A rereplic: DNA re-replication induction in MCF 10a cells. MCF 10A DNA re-replication, Hoechst nuclear intensity, 48 h. Potency, µM (series often up to 46.1 µM), hits mostly activators. actives 2.9% (n = 350,000). AID 624296; also: nearly all actives have a fitted effect of over 50% in size
# ATXN2 expr inh: ATXN2 expression inhibition; actives 0.72% (n = 360,000); Potency, µM (highest dose often 57 µM), actives largely listed as inhibitors; AID 1745845; HEK-293 ATXN2-luciferase reporter, luminescence, 24 h; also: nearly all actives have a fitted effect of over 55% in size
#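 ATXN2-luciferase reporter cells (luciferase flanked by upstream and downstream ATXN2 gene portions) were treated 24 h at 37 °C with compounds at up to 57 uM. SteadyGlo luminescence gave expression; GF-AFC fluorescence gave viability.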
# ATXN viability: reduces viability in counter-screen for ATXN expression inhibitors. S2 cells (HEK-293 line with an ATXN2-luciferase reporter) viability, CellTiter-Fluor protease fluorescence, 24 h. Potency, µM (highest dose often 56.7 µM), hits mostly cytotoxic. actives 0.49% (n = 400,000); also: nearly all actives have a fitted effect of over 40% in size
# Numbers stand for hits; 0 = inactive; ? = inconclusive; - = no result given; [ ] = remark or other dose. Unless noted, calls follow the shape of the dose curve; as a rule, active = well fitted curve in the direction sought with a large enough effect; inconclusive = small, poorly fitted or top-dose-only effect, or another doubt; inactive = no such curve, though single readings can be large; an effect the other way counts as inactive or inconclusive.
SMILES,SW480 rerep,IL1B secr inh,PINK1 modulator,MCF10A rereplic,ATXN2 expr inh,ATXN viability
O=C(NCCCc1nc2ccccc2n1Cc1cccc(Cl)c1)c1ccco1,-,-,0,-,-,-
CCC(C)NC(=O)CCC(=O)Nc1ccc2nc(N3CCOCC3)cc(C)c2c1 (configuration not stated),0,0,0,0,0,0
CCOC(=O)c1c(C)[nH]c(C)c1S(=O)(=O)NCCN1CCN(c2cc(Cl)ccc2C)CC1,0,-51,?,0,-,0
CCN(CC)CCCn1c(SCC(=O)Nc2cccc(F)c2)nnc1-c1ccoc1C,0,0,0,0,0,0
COCCOCC(OC)OC,-,-,-,-,0,0
CCCN1C(C(=O)c2ccccc2)=C(OC(=O)C(C)(C)C)c2ccccc2S1(=O)=O,-,-,0,-,-,-
NCc1ccccc1CC(=O)N[C@@H]1C(=O)N2C(C(=O)O)=C(CSc3nnnn3CC(=O)O)CS[C@H]12,-,-,-,-,-,0
CCC(=O)Nc1nc(CC(=O)Nc2ccccc2)cs1,0,0,0,0,0,0
Cc1cc(C)c2cc(CN(CCO)Cc3nnnn3Cc3ccccc3)c(=O)[nH]c2c1,0,0,0,0,0,0
COc1ccc(CCC(=O)NC2CCCN(Cc3ccc(Cl)cc3)C2)cc1OC (configuration not stated),0,0,0,0,-,0
COc1ccc(CN(C)C(C)C(=O)Nc2ccc(S(=O)(=O)N3CCCCC3)cc2)c(OC)c1 (configuration not stated),?,?,0,18µM,0,0
Cc1c(C(=O)OCC2CCCO2)[nH]c2c1C(=O)CC(c1ccco1)C2 (configuration not stated),2.91µM,0,0,3.66µM,0,0
Cc1ccc(-c2nc(N3CCCC(C)C3)c3ccccc3n2)cc1 (configuration not stated),-,-,0,-,0,0
COc1ccc(C2CC(c3ccccc3)n3nc(NC(=O)c4cccs4)nc3N2)cc1 (configuration not stated),0,-72.2,0,0,0,0
CCCCN1C(=O)/C(=C/C=C2/CC(C)(C)CN2C)SC1=S,0,-59,0,?,0,0
COC(=O)c1ccc(Oc2cc(C)nc(SC)n2)cc1,0,0,0,3.7µM,0,0
O=c1cc(Nc2ccc3c(c2)OCCO3)[nH]c(=O)n1C1CCCCC1,11.6µM,0,0,?,?,?
O=[N+]([O-])c1ccc2c(c1)Cc1cc(F)ccc1-2,0,0,0,0,0,0
Cc1ccc2oc(C(=O)N(Cc3ccccc3F)C3CCS(=O)(=O)C3)c(C)c2c1 (configuration not stated),-,-,0,-,-,-
O=C(Cc1ccccc1)N/N=C/c1ccc([N+](=O)[O-])s1,?,0,0,?,0,0
Cc1ccc(C)c(N2CCN(C(=O)CN3C(=O)COc4ccc(S(=O)(=O)N5CCOCC5)cc43)CC2)c1,-,-,0,-,0,0
COc1ccc2oc(=O)c(-c3csc(Nc4cccc(O)c4)n3)cc2c1,?,-79.3,0,23.1µM,0,0
CCc1nc2ccc(C(=O)NCCOc3ccc(OC)cc3)cn2c1N(CCC(C)C)CCN(C)C,-,-64,0,-,0,0
O=C(c1cnn(-c2nccc(-c3ccccc3C(F)(F)F)n2)c1C1CC1)N1CCN(CCO)CC1,-,-,0,-,-,0
CC(C)Oc1cc(NC(=O)CS(=O)CC(=O)Nc2cccc(C(F)(F)F)c2)c(Cl)cc1Cl (configuration not stated),0,-63,0,0,0,0
SMILES,SW480 rerep,IL1B secr inh,PINK1 modulator,MCF10A rereplic,ATXN2 expr inh,ATXN viability
CC(=O)Cc1nsc(NC(=O)c2ccc(-c3ccc(Cl)c(Cl)c3)o2)n1,0,0,0,?,0,0
CCC(c1nnnn1Cc1ccccc1)N(Cc1ccco1)Cc1cc2cc(OC)ccc2[nH]c1=O (configuration not stated),0,-54.0,0,?,0,?
COc1ccc(OC)c(-c2csc(NC(=O)Cc3ccccc3F)n2)c1,?,-62,0,21µM,0,0
OCCN(CCO)CC(O)COc1ccc(Br)cc1 (configuration not stated),0,0,0,0,-,?
CC1=C(C(=O)OCC2CCCO2)C(c2ccc(Cl)c(Cl)c2)NC(=O)N1 (configuration not stated),?,-50,0,0,0,0
CCC(C)C(C(=O)OCC[N+](C)(CC)CC)c1ccccc1 (configuration not stated),-,-,-,-,-,0
CC(C)CN(CC(C)C)C1=N/C(=C\c2ccco2)C(=O)N1c1ccccc1,?,0,0,14.6µM,0,0
O=C(N/N=C/c1ccccn1)c1ccc(N/N=C/c2ccccn2)cc1,0,0,0,0,0,0
O=c1c2ccccc2nc(/C=C/c2ccc3c(c2)OCO3)n1CCCO,0,-56,0,?,0,0
CC(C)N1CCc2c(sc(NC(=O)c3ccc(S(=O)(=O)N4CCCCC4C)cc3)c2C(N)=O)C1 (configuration not stated),20.6µM,0,0,?,?,?
Cc1ccc(N2CCn3c2nc2c3c(=O)n(CCCc3ccccc3)c(=O)n2C)cc1C,-,-,0,-,-,-
CC(=O)Oc1ccc(CC(C(=O)O)N2C(=O)c3ccccc3C2=O)cc1 (configuration not stated),0,0,0,0,0,0
CSCC[C@H](NC(=O)OC(C)(C)C)C(=O)N/N=C/c1cccc2cccnc12,?,0,0,0,28µM,0
COc1ccc(OC)c(-c2ccnc(-n3ncc(C(=O)N(C)CCO)c3C3CC3)n2)c1,-,-,0,-,-,0
C/C(O)=C(/C#N)c1nc2ccccc2[nH]1,0,0,0,0,0,0
Cc1ccc(S(=O)(=O)Nc2ccc(NC(=O)Nc3cccc(C(F)(F)F)c3)cc2)cc1,?,-97,0,?,?,?
COc1ccccc1N1CCN(c2ccc(NC(=O)c3ccc(C)cc3)cc2C(=O)O)CC1,-,-,0,-,0,0
COc1ccc(-c2cc(C(=O)OCc3ccccn3)c3ccccc3n2)cc1,13µM,0,0,?,0,0
CN1CCN(C(=O)C2=C[C@@H](c3ccc(C(F)(F)F)cc3)C[C@@H](OCc3ccc(CO)cc3)O2)CC1,0,0,0,0,0,0
O=C(CSc1n[nH]c(-c2ccccn2)n1)Nc1ccc(Cl)cc1,9.2µM,0,0,0,20µM,0
Clc1ccc2c(NNc3ccccc3Cl)ccnc2c1,0,0,0,0,0,0
COc1cc(C2NC(=O)N(C)C3=C2C(=O)N(c2ccccc2)C3)ccc1O (configuration not stated),-,-,0,-,0,?
O=C1S/C(=C\c2ccc(O)c([N+](=O)[O-])c2)C(=O)N1Cc1cccc([N+](=O)[O-])c1,0,0,39.8µM,?,0,0
CCC(C)Sc1cc(-c2nc3cc(C)ccn3c2NC2CCCCC2)ccc1OC (configuration not stated),?,-80.7,12.6µM,?,?,?
Cc1ccc(C(=O)NCCN(C)C)c(C)c1,0[9.22 µM],0,0,0,0,?
Cc1cccc(C(=O)NC(=O)Nc2ccc(-n3nc(C(F)(F)F)cc3C(F)(F)F)cc2)c1,-,-,0,-,0,0
CN1CCN(Cc2cccc(Oc3ccccc3)c2)CC1,0,-53,0,0,0,0
